# Results: PubChem BioAssay AID651871 (Sanford-Burnham Center for Chemical Genomics, 2012)
# Where “and” joins values, the source holds several entries; their conditions need not be identical. Equal entries are not always repeated.
# Tested on: H9c2
# Test: protection of cardiomyocytes from stress damage, SAR follow-up, cell-based, panel, H9c2 and HL-1, ATP luminescence, set 2 (AID 651871);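 further: cells exposed to stressor for 2 h before ATP readout; reference of the scale not given here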
# Settings: H9c2/HL-1 cardiomyocytes, 2-deoxyglucose stress, with 2-deoxyglucose; run 5, at 79 µM (top of the series)
row,Structure (SMILES),activity (protection/inhibition)
1,CCOC(=O)c1cccc(NC(=O)CNC(=O)c2cc(-c3cc(OC)c(OC)c(OC)c3)nc3ccccc23)c1,97.3%
2,COc1ccc2nc(-c3cc(OC)c(OC)c(OC)c3)cc(C(=O)NCC(=O)Nc3ccc(C(C)=O)cc3)c2c1,70.9%
3,COc1ccc2c(c1OC)C(=O)N1c3ccccc3C(=O)N(Cc3cccc(Cl)c3Cl)C21 (stereo not drawn),88% and 69.1% and -5.13%
